A selection: hits, their analogues and other compounds. The true share with any hit is near 1.6%.
PABP polyA inh = PABP-poly(A) binding inhibition; hit rate 1% among 290,000; PABP-poly(A) RNA binding, fluorescence polarization; P11940; calls only at 35 µM;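 further: calls also rest on retests at 20 µM and on dose response follow-up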
PERK inh = blocks human PERK kinase; Q9NZJ5; hit rate 0.17% among 220,000; CHO PERK-DD fusion, SEAP luminescence translation reporter; inhibition, % at 5.6 µM;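 active means inhibition above the mean inhibition of all tested compounds plus 3 SD, set separately per screening campaign, cut at about 2.9% in these data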;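 further: PERK kinase domain activated by AP20187 dimerizer at 100 nM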
eIF4H inh = inhibitors of RNA binding by human eIF4H; Q15056; eIF4H fluorescence polarization binding assay; inhibition, % at 35 µM; hit rate 0.94% among 290,000; AID 2012;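 further: calls also rest on retests at 20 µM and on dose response follow-up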
eIF4E 4G PPI = blocks eIF4E binding to eIF4G | P63073+Q04637 | TR-FRET eIF4E-eIF4GI(517-606) binding, 2 h | inhibition, % at 21.7 µM | hit rate 0.37% among 220,000 | AID 782;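 active means inhibition above about 30%, limit read from the data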
Target sequence (P63073 whole entry, looked up): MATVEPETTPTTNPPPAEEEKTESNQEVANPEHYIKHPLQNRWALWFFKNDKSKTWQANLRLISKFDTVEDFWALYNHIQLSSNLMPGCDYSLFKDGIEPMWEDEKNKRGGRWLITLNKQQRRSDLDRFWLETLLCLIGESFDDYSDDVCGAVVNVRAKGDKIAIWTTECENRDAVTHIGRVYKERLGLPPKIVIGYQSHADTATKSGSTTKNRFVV
Target sequence (Q04637 whole entry, looked up): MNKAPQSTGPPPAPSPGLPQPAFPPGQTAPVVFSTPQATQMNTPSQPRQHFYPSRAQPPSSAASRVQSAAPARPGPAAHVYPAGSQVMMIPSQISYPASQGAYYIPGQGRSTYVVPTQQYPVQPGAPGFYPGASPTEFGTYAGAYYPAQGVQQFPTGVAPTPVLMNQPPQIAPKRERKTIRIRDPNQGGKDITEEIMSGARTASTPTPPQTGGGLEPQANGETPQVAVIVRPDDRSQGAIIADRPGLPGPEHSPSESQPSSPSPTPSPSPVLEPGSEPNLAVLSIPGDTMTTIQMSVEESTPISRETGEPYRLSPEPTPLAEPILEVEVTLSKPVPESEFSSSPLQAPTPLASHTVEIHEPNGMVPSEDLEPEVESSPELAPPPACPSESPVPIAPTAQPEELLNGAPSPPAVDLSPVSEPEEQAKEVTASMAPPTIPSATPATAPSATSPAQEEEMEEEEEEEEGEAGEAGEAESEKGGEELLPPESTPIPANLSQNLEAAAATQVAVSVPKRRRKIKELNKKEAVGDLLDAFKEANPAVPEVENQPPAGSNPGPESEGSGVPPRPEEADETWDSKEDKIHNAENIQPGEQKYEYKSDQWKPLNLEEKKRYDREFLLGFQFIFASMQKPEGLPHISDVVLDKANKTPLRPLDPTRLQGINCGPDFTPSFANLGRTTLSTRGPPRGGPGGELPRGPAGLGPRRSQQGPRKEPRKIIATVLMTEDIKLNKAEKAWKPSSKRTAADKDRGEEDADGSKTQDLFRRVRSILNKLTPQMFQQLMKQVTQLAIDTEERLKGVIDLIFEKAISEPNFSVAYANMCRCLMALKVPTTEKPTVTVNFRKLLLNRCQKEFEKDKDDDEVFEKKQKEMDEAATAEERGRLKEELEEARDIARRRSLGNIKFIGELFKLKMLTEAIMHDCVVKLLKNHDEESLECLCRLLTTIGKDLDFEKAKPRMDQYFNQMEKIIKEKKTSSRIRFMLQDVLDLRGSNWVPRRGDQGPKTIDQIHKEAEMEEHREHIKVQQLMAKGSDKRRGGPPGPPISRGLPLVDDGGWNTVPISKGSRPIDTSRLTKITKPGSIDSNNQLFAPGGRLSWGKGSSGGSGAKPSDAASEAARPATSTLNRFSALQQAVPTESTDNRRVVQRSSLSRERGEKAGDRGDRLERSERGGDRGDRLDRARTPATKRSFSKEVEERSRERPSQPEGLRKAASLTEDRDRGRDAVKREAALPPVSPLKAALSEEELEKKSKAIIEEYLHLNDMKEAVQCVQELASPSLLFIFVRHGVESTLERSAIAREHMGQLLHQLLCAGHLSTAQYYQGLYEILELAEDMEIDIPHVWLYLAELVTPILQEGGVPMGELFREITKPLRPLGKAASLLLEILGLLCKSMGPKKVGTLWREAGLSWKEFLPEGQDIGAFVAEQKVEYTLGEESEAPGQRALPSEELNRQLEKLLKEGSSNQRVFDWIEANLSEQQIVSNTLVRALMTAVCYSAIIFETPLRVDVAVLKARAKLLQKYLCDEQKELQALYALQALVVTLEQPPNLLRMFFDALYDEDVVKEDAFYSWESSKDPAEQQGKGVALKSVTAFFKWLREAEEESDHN
PABP1 MLLE inh = inhibitors of microRNA-mediated deadenylation, human PABP1 MLLE binding | GST-MLLE / FITC-PAM2 fluorescence polarization | AID 588489 | hit rate 0.36% among 360,000 | inhibition, % at 20 µM; in the data active means inhibition above about 35%, passing the limit was not always enough
Numbers stand for hits; n = inactive; u = inconclusive; x = no result shown; + = active, no number; ! = a repeat was not active; [ ] = another dose, or the depositor's remark. Unless noted, how the calls were made is not given here.

SMILES | PABP polyA inh | PERK inh | eIF4H inh | eIF4E 4G PPI | PABP1 MLLE inh
COc1ccccc1-c1nc2ccccc2c(=O)n1NC(=O)c1cccs1 | n | n | n | n | n
COCCN(C(=O)COC(=O)c1c(C)nn(-c2ccccc2)c1C)c1c(N)n(Cc2ccccc2)c(=O)[nH]c1=O | x | x | x | x | n
CS(=O)(=O)N1CCN(c2ccc([N+](=O)[O-])c(NCc3ccc(Cl)cc3)c2)CC1 | + | n | + | n | n
COc1ccccc1NC(=O)c1cc2cc(Br)ccc2cc1O | n | n | 80.2 | n | n
O=P(c1ccccc1)(c1ccccc1)c1cc(S(=O)(=O)O)ccc1O | + | x | 78 | x | n
COC(=O)c1c(NC(C)=O)sc2c1CCCC2 | n | n | n | n | n
CCCCNC(=O)c1ccccc1SCC(=O)NC1CCCCCCC1 | x | x | x | x | n
COc1ccc(C(CNC(=O)/C=C/c2c(Cl)nc3ccccn23)N(C)C)cc1 (centres undefined) | + | n | 7.6 | n | n
CC1(C)CC(=O)C(C=NCC2CCNCC2)=C(O)C1 | n | n | n | n | n
COc1ccc2nc(-n3c(O)c(C4=c5ccccc5=NC4=O)[nH]c3=S)sc2c1 | + | n | 61.5 | 51.8[fluorescence artefact?] | n
CCC(C)NC(=O)[C@H]1N2C(=O)c3c(ccc(OC)c3OC)C2SC1(C)C (some centres undefined) | n | x | n | x | 42.7
COc1ccc(OC)c(NC(=O)CSc2nc3nc(C)cc(C)n3n2)c1 | x | x | x | x | n
O=c1cc2oc3cc(O)c(O)cc3c(-c3ccccc3[N+](=O)[O-])c-2cc1O | + | x | 50.5 | x | n
S=C(Nc1ccccc1Cl)N1CCCC1 | n | n | n | n | n
CCOC(=O)c1c(/N=C/N(C)C)sc(/C=N/Nc2ccccc2)c1-c1ccccc1Cl | + | n | n | n | n
CC1CC(=O)Nc2ccccc2N1C(=O)CSc1nnnn1C(C)C (centres undefined) | x | x | x | x | n
Cc1ccc(C(=O)NCCn2c(N)c(C#N)c3nc4ccccc4nc32)cc1 | + | n | 56.3 | n | n
COc1cccc(/C=C2\SC(=S)N(CCCC(=O)Nc3cc(C)on3)C2=O)c1 | + | x | u | x | n
O=Cc1c(N2CCN(CCO)CC2)nc2ccccn2c1=O | u | x | u | x | 47.1
CC(=O)c1c(C)[nH]c(C(=O)OCC(=O)Nc2ccc([N+](=O)[O-])cc2Cl)c1C | + | n | n | n | n
O=C(NC(=S)NC(CO)Cc1ccccc1)c1ccc(F)cc1 (centres undefined) | n | x | n | x | 33.3
O=C1OCC2OC(O)C(O)C(O)C2OC(=O)c2cc(O)c(O)c(O)c2-c2c(O)c(O)c3oc(=O)c4c(c(O)c(O)c5oc(=O)c2c3c54)-c2c1cc(O)c(O)c2O (centres undefined) | + | x | 83 | 34 | x
COc1cc(C(=O)N2Cc3cc4ccccc4nc3C2C)cc(OC)c1OC (centres undefined) | x | x | x | x | n
Clc1nssc1=Nc1nncs1 | x | x | x | x | n
O=C1NC(c2ccccc2)=N/C1=C/c1ccco1 | n | n | n | n | n
SMILES | PABP polyA inh | PERK inh | eIF4H inh | eIF4E 4G PPI | PABP1 MLLE inh
COC(=O)c1c(NC(=O)C2C3CCC(C3)C2C(=O)O)sc2c1CCCCC2 (centres undefined) | n | n | n | n | 41
CC(C)CCN1C(=O)c2ccc(C(=O)NCc3ccccn3)cc2C1=O | x | x | x | x | n
O=C(CC(SCc1ccco1)c1ccc(O)cc1)c1cccs1 (centres undefined) | n | n | n | n | n
COc1cc(/C=C/C(=O)Nc2ccc(C)cc2)cc(OC)c1OC | n | n | n | n | n
CCOC(=O)C1(C)CCN1C(=O)c1ccc(N(C)C)cc1 (centres undefined) | x | x | x | x | n
O=C(NC(=S)N1CCCC1)c1ccccc1Cl | n | x | n | x | n
CC(=O)C1C(c2ccc(F)cc2)c2c(noc2C)CC1(C)O (centres undefined) | n | n | n | 96 | n
CN1Cc2c(N)cccc2C(c2ccccc2)C1 (centres undefined) | n | n | u | n | 80!
C[C@@H](O)C1NC(=O)[C@H](CCCCN)NC(=O)c2cc([N+](=O)[O-])cc(I)c2NCCC[C@@H](C(N)=O)NC1=O (some centres undefined) | n | n | n | 34.0 | n
CC(=O)c1c(N2CCOCC2)nc(=S)n(-c2ccccc2)c1C | n | n | n | n | 45
CCOc1ccccc1/C=C/C(=O)N1CCN(C(=O)c2ccco2)CC1 | x | x | x | x | n
CC(=O)N1CCc2[nH]c3ccccc3c2C1 | n | 3.3 | n | n | n
COc1cccc2c(=O)c3c([nH]c12)OC(C)(C)C3 | x | x | x | x | n
CCOC(=O)c1c(/N=C/N(C)C)sc(/C=N/Nc2ccccc2)c1-c1ccccc1 | n | n | n | n | n
C[C@@H]1[C@@H](Sc2ccccc2)CC(=O)O[C@@H]1c1ccc(-c2ccccc2)cc1 | x | x | x | x | 44.1
Cc1cc(C)nc(SCC(=O)Nc2ccccc2[N+](=O)[O-])n1 | n | n | n | n | n

Assay outcomes from PubChem BioAssay.
